Our source for the binding signal values is article PMC8384837, “Expanding the binding specificity for RNA recognition by a PUF domain”.

PUM1 PUF domain R3-LYV, sequence (Q14671 828-1176 C935L/R936Y/Q939V): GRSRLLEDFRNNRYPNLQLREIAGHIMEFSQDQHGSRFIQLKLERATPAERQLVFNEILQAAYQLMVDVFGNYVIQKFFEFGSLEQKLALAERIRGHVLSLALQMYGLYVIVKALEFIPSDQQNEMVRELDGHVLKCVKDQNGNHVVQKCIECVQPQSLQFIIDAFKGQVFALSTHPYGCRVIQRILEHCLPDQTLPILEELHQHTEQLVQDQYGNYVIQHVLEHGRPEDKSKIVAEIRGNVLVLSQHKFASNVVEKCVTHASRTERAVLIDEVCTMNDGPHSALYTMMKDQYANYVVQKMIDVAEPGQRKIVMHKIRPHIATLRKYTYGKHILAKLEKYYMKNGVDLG

For this test, the target named is PUM1 PUF domain R3-LYV (Homo sapiens, UniProt Q14671 828-1176, C935L;R936Y;Q939V). Put plainly: yeast three-hybrid, YBZ-1, SC-Leu-His + 0.5 mM 3-AT, 4 days. The settings on record: tags: N-Gal4 AD-HA kept; label: inside an RPR1-promoter hybrid RNA with tandem MS2 sites; ssRNA. Put shortly:
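Pumilio-1 PUF domain libraries, randomized (NNK) at the three base-contacting residues of each repeat, were co-expressed with matching RNA elements from a centromeric plasmid in strain YBZ-1 (LexA–MS2 coat fusion, HIS3 reporter). Transformants were plated on SC-Leu (input) and SC-Leu-His + 0.5 mM 3-AT (selection) for four days, and repeat regions were PCR-amplified and Illumina-sequenced. The interaction score is the log2 change in variant frequency from input to selection, with pseudocount 1 where absent.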
Take “GGCUAGAACUAGUGGAUCCCCCGGCGCCCGGCGGCUCGAGCCCGGGUAAGUGUAAUUAGUCUGCAUGCCGCCGGGCGCCAUGCCUGCAGGUCGACUCUAGAAAACAUG”: the binding signal is 5.79 log2 enrichment (interaction score).

Take “GGCUAGAACUAGUGGAUCCCCCGGCGCCCGGCGGCUCGAGCCCGGGUAAGUGUAAAUAGUCUGCAUGCCGCCGGGCGCCAUGCCUGCAGGUCGACUCUAGAAAACAUG”: the binding signal is 4.4 log2 enrichment (interaction score). On to “GGCUAGAACUAGUGGAUCCCCCGGCGCCCGGCGGCUCGAGCCCGGGUAAGUGUAAGUAGUCUGCAUGCCGCCGGGCGCCAUGCCUGCAGGUCGACUCUAGAAAACAUG”, for which the binding signal is 4.97 log2 enrichment (interaction score).
